Compounds with a hit are over-represented: about 3.1% of the library has one in this group of screens.
NadD inh – NadD (S. aureus) enzyme inhibition | hit rate 0.78% among 360,000 | inhibition, % at 20 µM | purified NadD enzyme, colorimetric absorbance read-out | AID 602399; in the data active = inhibition above about 26%
ATG4B inhibitor – inhibitors of human ATG4B cysteine protease. Q9Y4P1. ATG4B cleavage of LC3-PLA2, NBD-HPC fluorescence, 1 h. inhibition, % at 8.33 µM. hit rate 0.51% among 340,000. AID 504462; in the data active = inhibition above about 40%
Target sequence (Q9Y4P1 whole entry, looked up): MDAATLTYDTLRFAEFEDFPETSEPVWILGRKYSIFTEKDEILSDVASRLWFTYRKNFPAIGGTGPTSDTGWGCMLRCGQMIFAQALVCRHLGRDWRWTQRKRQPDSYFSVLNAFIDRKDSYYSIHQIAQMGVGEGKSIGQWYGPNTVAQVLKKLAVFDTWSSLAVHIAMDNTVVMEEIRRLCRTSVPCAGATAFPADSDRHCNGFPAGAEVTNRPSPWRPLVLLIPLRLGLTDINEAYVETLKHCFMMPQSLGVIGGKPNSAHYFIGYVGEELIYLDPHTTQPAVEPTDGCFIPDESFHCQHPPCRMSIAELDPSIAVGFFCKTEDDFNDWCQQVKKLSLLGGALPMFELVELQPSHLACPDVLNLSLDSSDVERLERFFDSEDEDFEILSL
Calb FLC – affects C. albicans growth with fluconazole; C. albicans CaCi-2 (fluconazole-resistant clinical isolate) + fluconazole, Alamar Blue growth, 48 h; growth inhibition, % (no concentration beside the values); AID 1979; hit rate 0.57% among 300,000;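 active = growth inhibition above about 58% in most replicates, limit read from the data, passing the limit was not always enough; inconclusive = exactly half the replicates above a set limit; inactive = most replicates below a set limit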;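 also: all wells also contain fluconazole at 8 µg/ml as a sub-toxic cotreatment; 0% = median of DMSO wells and 100% = median of geldanamycin control wells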
Mot1-301 SUMO – inhibitors of SUMOylation pathway: yeast Mot1-301 growth rescue. S. cerevisiae Mot1-301 growth rescue, ATP luminescence, 38.5C; percent above DMSO median, 100 means doubled. growth rescue, % at 18.8 µM. hit rate 1% among 320,000. AID 2716;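 active = every valid replicate shows activation above 250% relative to neutral control wells; inactive = the rest, any valid replicate at or below 250%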;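 also: OY570 slx delta 5 strain wells were the positive control but not used for scaling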
FAS-TE inh – blocks the thioesterase domain of human fatty acid synthase; hit rate 0.67% among 360,000; AID 602261; inhibition, % at 15 µM; recombinant FAS-TE, OMFH fluorogenic substrate, fluorescence endpoint;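 active = compounds whose normalised, plate-corrected inhibition of enzyme fluorescence in the single-dose primary screen is 50% or more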;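 also: 0% = DMSO with enzyme and 100% = substrate without enzyme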
ATG4B confirm – ATG4B (human) inhibition, single-dose confirmed; shares compounds with ATG4B inhibitor; ATG4B protease fluorescent substrate cleavage assay; inhibition, % at 8.33 µM; hit rate 92% among 320; AID 504757; in the data active = inhibition above about 39%
PLA2 ctr – inhibits human PLA2, flagging false ATG4B inhibitors; shares compounds with ATG4B inhibitor; purified PLA2, NBD-C6-HPC fluorescence, 45 min; inhibition, % at 8.33 µM; hit rate 66% among 1,600; AID 588402; in the data active = inhibition above about 50%
Target sequence (P04054 whole entry, looked up): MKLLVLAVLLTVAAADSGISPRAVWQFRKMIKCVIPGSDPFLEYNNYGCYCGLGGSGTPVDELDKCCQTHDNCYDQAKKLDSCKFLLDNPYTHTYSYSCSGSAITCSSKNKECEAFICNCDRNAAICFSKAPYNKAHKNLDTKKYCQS
* = called active by the depositor; ? = inconclusive; . = not tested or not shown.

SMILES	NadD inh	ATG4B inhibitor	Calb FLC	Mot1-301 SUMO	FAS-TE inh	PLA2 ctr	others
C/C(CC(=O)Nc1ccccc1-c1ccccc1)=N\NC(=O)COc1ccc(C)cc1Br	-3.4	72.2*	3.0	164.7	11.4	78.5*
COC(=O)C[C@H]1C[C@H]2c3cc(NS(=O)(=O)c4ccc(OC)cc4)ccc3O[C@H]2[C@H](CO)O1	-3.8	.	.	.	-2.5	.
O=C1NC[C@H](Cc2ccccc2)N(C[C@@H]2CCCN2C[C@H](Cc2ccc(O)cc2)N2C[C@H](Cc3ccc(O)cc3)N(CCc3ccccc3)C(=O)C2=O)C1=O	29.9	.	.	.	0.7	.
C#CCOc1c(/C=C\c2nc(O)c([N+](=O)[O-])c(=O)[nH]2)cc(Br)cc1OC	1.7	3.3	-8.8	-3.6	-3.4	.
N#Cc1ccc(-c2csc(NC(=O)c3ccc(S(=O)(=O)N4CCc5ccccc5C4)cc3)n2)cc1	1.4	6.3	-3.2	-9.4	6.6	.
Cc1sc2nc(C3CC3)nc(N3CCN(C(=O)c4ccc(Cl)cc4)CC3)c2c1C	0.1	50.1*	-12.9	-0.8	20.0	68.9*
Clc1ccc2c(N/N=C/c3ccccc3Br)ccnc2c1	14.6	48.0*	-5.1	-5.1	-6.1	27.1	ATG4B confirm=56.4*
O=C(O)CC(C(=O)O)N1C(=O)/C(=C/C=C/c2ccco2)SC1=S (stereo not given)	-2.0	31.0	0.8	-19.7	-6.9	.
O=C(Cc1ccccc1)NC1CCN(Cc2ccccc2)CC1	1.1	9.2	-13.7	163.7	-5.2	.
COC(=O)C1=C(N)N(c2ccccc2C(F)(F)F)C2=C(C(=O)CCC2)C1c1ccc2c(c1)OCO2 (stereo not given)	8.5	53.6*	29.1	41.1	21.2	67.7*
Cc1ccc(S(=O)(=O)N2CCOC23CCN(C(=O)C(=O)NCCC(C)C)CC3)cc1	-4.3	-12.2	0.6	-26.7	0.9	.
CC(=O)Nc1cccc(NC(=O)c2cc([N+](=O)[O-])ccc2N2CCCCC2)c1	-0.1	-13.2	.	.	31.9	.
O=C(NCc1ccc(F)cc1)c1ccccc1OCc1ccccc1	-3.8	47.2*	3.9	.	20.8	52.0*
Cc1ccccc1N=C1NC(=O)/C(=C/c2cccn2-c2cccc(C(=O)O)c2)S1	.	43.5*	0.3	.	.	5.2	ATG4B confirm=58.6*
Cc1ccc(-c2c(CC(=O)O)c(C)nc3sc4c(c23)CCCC4)cc1	1.9	9.1	3.3	11.5	-1.0	.
O=C1c2ccccc2C(=O)N1CCCc1c[nH]c2ccc(Cl)cc12	-12.1	53.4*	11.5	-4.4	29.9	49.9
Cc1ccc(/C(=N/Nc2nc3ccccc3s2)C2=C(O)c3ccccc3C2=O)cc1	34.0*	45.0*	-1.8	.	31.1	65.0*
Cc1sc2nc(CN3CCCC3)nc(N3CCN(C(=O)c4ccco4)CC3)c2c1C	9.7	5.6	-3.0	194.7	-4.5	.
COc1ccc(OCc2nnc(SCC(=O)Nc3cccc(C(C)=O)c3)o2)cc1	-7.0	-7.9	.	2.2	-3.5	.
Cc1ccc2cc3cc(C(=O)NCCCN4CCCC4=O)oc3nc2c1	-2.3	-8.9	-0.8	-17.5	-3.8	.
O=C(Cc1ccccc1Cl)Nc1ccc(S(=O)(=O)Nc2nccs2)cc1	-1.7	2.5	3.9	-16.2	-2.8	.
CC1=C(C(=O)Nc2cccc(C(=O)NCc3ccccc3C)c2)SCCO1	-8.9	54.0*	?	-4.1	1.4	63.9*
CCCCOc1ccc(C(=S)N2CCC(C(N)=O)CC2)cc1	-3.7	81.5*	-2.0	-3.1	-3.5	83.6*
O=C(Oc1cncc(Cl)c1)c1sccc1Cl	-1.0	98.3*	-2.7	-6.8	6.3	-11.7
Cc1cc(Nc2ccc(Cl)cc2)n(-c2cccc(Cl)c2)n1	-2.7	41.4*	-39.6	-14.0	18.6	63.4*
SMILES	NadD inh	ATG4B inhibitor	Calb FLC	Mot1-301 SUMO	FAS-TE inh	PLA2 ctr	others
N#Cc1ccc(Oc2ccc(S(=O)(=O)N3CCCC3)cn2)cc1	-6.3	-8.2	9.4	3.0	-2.2	.
CCCc1ccc(OC(=O)c2cccs2)cc1	-4.2	43.5*	-7.5	380.4	14.5	27.8	ATG4B confirm=70.5*
Cc1ccc(C(=O)Nc2nc(-c3ccco3)c(-c3ccco3)s2)o1	30.6*	40.4*	.	.	15.3	47.3	ATG4B confirm=64.0*
COCCNS(=O)(=O)c1cc(OC)ccc1OC	2.5	0.7	-1.2	-6.1	-0.7	.
COc1ccccc1C(=O)NCCC(=O)NCC(c1ccc(F)cc1)N1CCOCC1 (stereo not given)	2.7	-2.6	-2.7	-9.8	-6.0	.
Cc1ccc(CC(=O)NCCc2ccc(S(N)(=O)=O)cc2)cc1	0.5	-1.1	-6.5	20.6	-5.4	.
C#CCCC(=O)c1ccccc1/C=[N+](\[O-])c1ccccc1	19.8	41.7*	.	5.3	7.0	62.0*
O=C(COC(=O)c1cc([N+](=O)[O-])ccc1N1CCOCC1)c1ccccc1Cl	-3.7	-3.4	-5.2	-8.9	46.5	.
O=C(CCN1C(=O)C2C3C=CC(C4CC34)C2C1=O)Nc1ccc(Cl)cc1O (stereo not given)	0.2	-7.8	.	-22.5	-2.0	.
OC(c1cc(-c2ccc(Cl)cc2)nc2ccccc12)C1CCCCN1 (stereo not given)	-4.2	41.8*	93.9*	19.0	-0.3	52.3*
Cc1nc(NCc2cccnc2)c2c3c(sc2n1)CCCC3	-4.0	14.6	32.1	-6.0	3.4	.
Cc1cc(NS(=O)(=O)c2ccc(Nc3nc(-c4ccc(C)c(C)c4)cs3)cc2)no1	17.5	44.0*	13.5	1.8	33.9	38.2	ATG4B confirm=70.6*
CC1(C)Cc2c(cnn2-c2ccccc2)-c2c1c1ccccc1n2CC(O)CBr (stereo not given)	3.8	47.5*	2.1	-0.1	15.5	57.2*
Cc1c(Cl)cccc1NC(=O)Nc1cc(C(C)(C)C)on1	-6.8	77.6*	5.1	-0.7	14.1	83.7*
CC1=CN2C(=N)/C(=C/c3ccc(Sc4ccc(C)cc4)o3)C(=O)N=C2S1	10.8	42.5*	9.7	6.2	22.1	55.7*
CC(=O)Nc1ccc(NC(=O)COC(=O)c2cc([N+](=O)[O-])ccc2N2CCOCC2)cc1	-2.3	-0.8	3.0	-0.3	17.8	.
Oc1cccc(-c2sc3ccccc3c2-c2ccc(OCCN3CCCCC3)cc2)c1	8.0	.	.	.	16.2	.
Cc1ccccc1CN(c1ccc(C(=O)N/N=C/c2ccc(OCC(N)=O)cc2)cc1)S(C)(=O)=O	-0.9	45.5*	-3.5	7.0	-3.8	47.0
C#CCN1C(=O)S/C(=C\c2ccc(-c3ccc(C(=O)O)cc3C)o2)C1=O	9.2	5.9	16.5	3.9	0.6	.
O=C(/C=C(\O)c1ccccc1)C(=O)NNC(=O)c1ccccc1	2.8	-7.9	.	-3.4	1.9	.
CC1CCN(C(=O)c2ccc3c(c2)NC(=O)/C(=C/c2ccccc2)S3)CC1	2.9	55.5*	-0.6	-8.1	5.2	76.0*
Cc1nn(-c2cccc(C(F)(F)F)c2)c(Cl)c1/C=N/Nc1cccc(C(=O)O)c1	7.7	56.8*	14.9	18.3	45.3	66.7*

From PubChem
